This is part of a sample that, as a whole, favours compounds with a hit. Of some 79,000 tested, about 15% had one in any assay. Active and inactive are the calls of the source. Cut-off read from the data, not from the text of the source: active = growth inhibition above about 70%; inactive = the rest.

One test can be described thus: NCI Yeast Anticancer Drug Screen. Data for the rad50 strain (AID 155).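 Note: 0% = growth of vehicle-only cultures of the same strain.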 The conditions noted are these: S. cerevisiae rad50 strain growth inhibition; at 5.0 µM (retest, dose inferred, filed as 0.5); hits give high values. An outline of the steps: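 Readout: growth inhibition relative to vehicle-treated cultures. Compound exposure was carried out in a genetically defined yeast strain deficient in DNA damage repair.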
Consider `CC(CC(C#CCN(C)C)N(C)C)CC(C)(C)C` (stereo not drawn), for which the growth inhibition is 22% (inactive).
`CCCCCCCCCCNC(=O)C[n+]1cccc(C(=O)NCc2ccccc2)c1`: the growth inhibition was 8% (inactive).
`Cc1ccc(N2C(N)=C(C#N)C(C#N)(C#N)C2c2ccccc2)cc1` (stereo not drawn): the growth inhibition was 22% (inactive).
Regarding `O=[N+]([O-])c1cccc(Cl)c1C(Nc1nncs1)Nc1nncs1`, the growth inhibition was 7% (inactive).
For `CCCC(C(=O)OCCNC1CCCCC1)c1ccccc1` (stereo not drawn), the growth inhibition is 2% (inactive).
As to `BrCc1ccc([Si](c2ccccc2)(c2ccccc2)c2ccc(CBr)cc2)cc1`, the growth inhibition was -3% (inactive).
For the molecule `CCCCC(O)(c1ccccc1)C(O)(c1ccccc1)c1c(F)c(F)c(F)c(F)c1F` (stereo not drawn), the growth inhibition is 17% (inactive).
Consider `C/C=C\C=N\NC(N)=S`, for which the growth inhibition is 4% (inactive).
For the molecule `NCCc1ccc2oc3cc(=O)c4ccccc4c-3nc2c1`, the growth inhibition is 3% (inactive).
On the same count and under the same terms, the same measure for `CC(C)=CCc1ccc(O)cc1`: -24% (inactive); for `CCCCCCCCCCCCCC/[N+]([O-])=C/c1ccc([N+](=O)[O-])o1`: 7% (inactive); for `Fc1ccc(CSC(=S)Nc2ccc(Br)cc2)cc1`: 9% (inactive).
Turning to `C/C(=N\NC(=S)N1CCN(C2CCCCC2)CC1)c1ccccn1`, the growth inhibition is -3% (inactive).
Regarding `Cc1ccccc1N=Nc1sc(N)nc1-c1ccccc1`, the growth inhibition is -6% (inactive).
Consider `CN(c1ccc(C(N)=O)cc1)c1c(O)c2ccccc2[nH]c1=O`, for which the growth inhibition was 1% (inactive).
On the same count and under the same terms, then `Fc1ccc(CSC(=S)Nc2cccc(C(F)(F)F)c2)cc1`, with 10% (inactive); and `COc1ccccc1C(C)c1ccc2ccccc2c1C(=O)O` (stereo not drawn), with 11% (inactive); and `CNC(=O)OCc1c(-c2ccccc2)c(-c2ccccc2)n(-c2ccc(OC)cc2)c1COC(=O)NC`, with 26% (inactive).
Same read-out and setting: the same measure for `Cc1cc(SCC(=O)c2ccc(Cl)cc2)cc(C)[o+]1`: -3% (inactive); for `Cn1cnc([N+](=O)[O-])c1Sc1nc2ccccc2s1`: 57% (inactive); for `CCOC(=S)SSC(=S)NCCNC(=S)SSC(=S)OCC`: 9% (inactive).
Regarding `Cc1nc(C)c(C(=O)NNC(=O)C[N+](C)(C)C)cc1C(=O)NNC(=O)C[N+](C)(C)C`, the growth inhibition is 66% (inactive).
On to `CC/C(=C(\CC)c1ccc(O)c(CN(CC)CC)c1)c1ccc(OC)cc1`, for which the growth inhibition was -1% (inactive).
Consider `CC(C)N(C(=O)CC1(O)CCCCC1)C(C)C`, for which the growth inhibition was 2% (inactive).
The same measure, in the same setting: the same measure for `CCCCN(CCCC)CC(O)c1cc(-c2ccc(Cl)cc2)nc2cc(C)ccc12` (stereo not drawn): -5% (inactive); for `C/C(=C\c1ccccc1Cl)c1ccccn1`: 2% (inactive); for `O=C(OC1C2CCC2C2CC21)c1cc([N+](=O)[O-])cc([N+](=O)[O-])c1` (stereo not drawn): -9% (inactive).
Still for that read-out and setting: then `O=c1[nH]c2c([N+](=O)[O-])cc(Cl)cc2nc1/C=C(\O)c1ccc(F)cc1`, with 12% (inactive); and `CC(=O)N[C@H]1CC[C@H]2[C@@H]3CCC4=CC(=O)CC[C@]4(C)[C@H]3CC[C@]12C`, with 5% (inactive); and `CC12OC(=O)C(C(N)=O)=C1C=C(c1ccccc1)CC2c1ccccc1` (stereo not drawn), with -1% (inactive).
Same read-out and setting: then `Cn1c2nc(-[n+]3ccccc3)nc-2c([O-])n(C)c1=O`, with 1% (inactive).
For the molecule `COc1cc(NCCCCCCCC2CCCCN2)c2ncccc2c1` (stereo not drawn), the growth inhibition was -1% (inactive).
For the molecule `Nc1ncnc(N2CCOCC2)c1N`, the growth inhibition is -1% (inactive).
The same measure, in the same setting: the same measure for `CCCCCCCCCCCCNCC(=O)O`: -2% (inactive); for `O=C(O)C1C2CC3CC(C2)CC1C3` (stereo not drawn): 2% (inactive).
Turning to `CC(=O)OC1CCC2(C)C(=CCC3C2CCC2(C)C3CC(C(N)=O)C2C(C)=O)C1` (stereo not drawn), the growth inhibition was -2% (inactive).
As to `CC1(C)CC(=N/O)/C(=N/O)C(=N\NC(N)=S)/C1`, the growth inhibition is 7% (inactive).
Same read-out and setting: the same measure for `CCCCCCCCCCCCCCCCCC1=NCCN1`: 6% (inactive).
For the molecule `O=c1c2ccccc2c2ccccc2c(=O)n1-c1cc2c3ccccc3ccc2c2ccccc12`, the growth inhibition was 12% (inactive).

The test is the same for the next values; noted with them: S. cerevisiae rad50 strain growth inhibition; at 50.0 µM (retest, dose inferred, filed as 5.0); hits give high values.
Consider `CC(CC(C#CCN(C)C)N(C)C)CC(C)(C)C` (stereo not drawn), for which the growth inhibition is -9% (inactive).
For `CCCCCCCCCCNC(=O)C[n+]1cccc(C(=O)NCc2ccccc2)c1`, the growth inhibition is 99% (active).
Still for that read-out and setting: the same measure for `Cc1ccc(N2C(N)=C(C#N)C(C#N)(C#N)C2c2ccccc2)cc1` (stereo not drawn): 70% (active); for `O=[N+]([O-])c1cccc(Cl)c1C(Nc1nncs1)Nc1nncs1`: 60% (inactive).
Regarding `CCCC(C(=O)OCCNC1CCCCC1)c1ccccc1` (stereo not drawn), the growth inhibition was 18% (inactive).
As for `BrCc1ccc([Si](c2ccccc2)(c2ccccc2)c2ccc(CBr)cc2)cc1`, the growth inhibition is -16% (inactive).
The same measure, in the same setting: then `CCCCC(O)(c1ccccc1)C(O)(c1ccccc1)c1c(F)c(F)c(F)c(F)c1F` (stereo not drawn), with 99% (active); and `C/C=C\C=N\NC(N)=S`, with 5% (inactive).
Take `NCCc1ccc2oc3cc(=O)c4ccccc4c-3nc2c1`: the growth inhibition was 22% (inactive).
The same measure, in the same setting: the same measure for `CC(C)=CCc1ccc(O)cc1`: 97% (active); for `CCCCCCCCCCCCCC/[N+]([O-])=C/c1ccc([N+](=O)[O-])o1`: 18% (inactive); for `Fc1ccc(CSC(=S)Nc2ccc(Br)cc2)cc1`: 99% (active).
On the same count and under the same terms, then `C/C(=N\NC(=S)N1CCN(C2CCCCC2)CC1)c1ccccn1`, with 64% (inactive); and `Cc1ccccc1N=Nc1sc(N)nc1-c1ccccc1`, with 94% (active); and `CN(c1ccc(C(N)=O)cc1)c1c(O)c2ccccc2[nH]c1=O`, with 58% (inactive).
As for `Fc1ccc(CSC(=S)Nc2cccc(C(F)(F)F)c2)cc1`, the growth inhibition was 99% (active).
Turning to `COc1ccccc1C(C)c1ccc2ccccc2c1C(=O)O` (stereo not drawn), the growth inhibition was 91% (active).
On the same count and under the same terms, the same measure for `CNC(=O)OCc1c(-c2ccccc2)c(-c2ccccc2)n(-c2ccc(OC)cc2)c1COC(=O)NC`: 96% (active); for `Cc1cc(SCC(=O)c2ccc(Cl)cc2)cc(C)[o+]1`: 90% (active); for `Cn1cnc([N+](=O)[O-])c1Sc1nc2ccccc2s1`: 96% (active).
Still for that read-out and setting: the same measure for `CCOC(=S)SSC(=S)NCCNC(=S)SSC(=S)OCC`: 40% (inactive); for `Cc1nc(C)c(C(=O)NNC(=O)C[N+](C)(C)C)cc1C(=O)NNC(=O)C[N+](C)(C)C`: 8% (inactive).
On the same count and under the same terms, then `CC/C(=C(\CC)c1ccc(O)c(CN(CC)CC)c1)c1ccc(OC)cc1`, with 68% (inactive); and `CC(C)N(C(=O)CC1(O)CCCCC1)C(C)C`, with -14% (inactive).
On to `CCCCN(CCCC)CC(O)c1cc(-c2ccc(Cl)cc2)nc2cc(C)ccc12` (stereo not drawn), for which the growth inhibition was 97% (active).
Regarding `C/C(=C\c1ccccc1Cl)c1ccccn1`, the growth inhibition is 67% (inactive).
Still for that read-out and setting: the same measure for `O=C(OC1C2CCC2C2CC21)c1cc([N+](=O)[O-])cc([N+](=O)[O-])c1` (stereo not drawn): 97% (active); for `O=c1[nH]c2c([N+](=O)[O-])cc(Cl)cc2nc1/C=C(\O)c1ccc(F)cc1`: 64% (inactive).
As to `CC(=O)N[C@H]1CC[C@H]2[C@@H]3CCC4=CC(=O)CC[C@]4(C)[C@H]3CC[C@]12C`, the growth inhibition is 94% (active).
On the same count and under the same terms, the same measure for `CC12OC(=O)C(C(N)=O)=C1C=C(c1ccccc1)CC2c1ccccc1` (stereo not drawn): 23% (inactive); for `Cn1c2nc(-[n+]3ccccc3)nc-2c([O-])n(C)c1=O`: 3% (inactive).
Regarding `COc1cc(NCCCCCCCC2CCCCN2)c2ncccc2c1` (stereo not drawn), the growth inhibition is 95% (active).
Same read-out and setting: then `Nc1ncnc(N2CCOCC2)c1N`, with -5% (inactive); and `CCCCCCCCCCCCNCC(=O)O`, with 80% (active).
The same measure, in the same setting: the same measure for `O=C(O)C1C2CC3CC(C2)CC1C3` (stereo not drawn): 42% (inactive); for `CC(=O)OC1CCC2(C)C(=CCC3C2CCC2(C)C3CC(C(N)=O)C2C(C)=O)C1` (stereo not drawn): 25% (inactive); for `CC1(C)CC(=N/O)/C(=N/O)C(=N\NC(N)=S)/C1`: 54% (inactive).
With `CCCCCCCCCCCCCCCCCC1=NCCN1`, the growth inhibition is 98% (active).
As to `O=c1c2ccccc2c2ccccc2c(=O)n1-c1cc2c3ccccc3ccc2c2ccccc12`, the growth inhibition is 16% (inactive).

The values above are taken from PubChem BioAssay (NCI).
